# Measured values taken from PubChem BioAssay (EPA / NIEHS).
# Active and inactive are the calls of the source. Rule for the calls: active = hit-call score of the fitted dose curve at least 0.9, where 1 is the maximum; inactive = score below 0.9.
# Assays:
# Conditions in all cases: mRNA level, 48 h; actives raise or lower the signal
# [1] = read-out: Glutathione S-Transferase (GSTA2), GSTA2 (gene 2939); test: LTEA_HepaRG_GSTA2: Life Technologies and Expression Analysis (LTEA) Assay for Glutathione S-Transferase (GSTA2) using HepaRG (AID 2283497)
# Summary of the method: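 HepaRG, 48 h dosing, 8-pt half-log CRC from 100 uM, 0.5% DMSO vehicle, n=2; RNA → Fluidigm TaqMan qRT-PCR; GSTA2 vs ACTB/GAPDH/POLR2A; gain/loss fit vs DMSO.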
# [2] = read-out: Glutamate-cysteine ligase catalytic (GCLC), GCLC (gene 2729); test: LTEA_HepaRG_GCLC: Life Technologies and Expression Analysis (LTEA) Assay for Glutamate-cysteine ligase catalytic (GCLC) using HepaRG (AID 2283498)
# Summary of the method: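 Read-out is GCLC transcript level by Fluidigm-based TaqMan qRT-PCR, normalized to three housekeeping genes and fitted in both directions relative to 0.5% DMSO. Human HepaRG cells received chemicals for 48 h, up to 100 uM.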
# [3] = read-out: growth arrest and DNA damage 45 (GADD45G), GADD45G (gene 10912); test: LTEA_HepaRG_GADD45G: Life Technologies and Expression Analysis (LTEA) Assay for growth arrest and DNA damage 45 (GADD45G) using HepaRG (AID 2283499)
# Summary of the method: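 GADD45G transcript level by qRT-PCR (housekeeping-normalized: ACTB, GAPDH, POLR2A) after 48 h chemical treatment of a single HepaRG lot in serum-free induction medium; eight-point half-log series up to 100 uM in 0.5% DMSO, duplicates, up- or down-regulation scored.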
# [4] = read-out: Glutamate-cysteine ligase regulatory (GCLM), GCLM (gene 2730); test: LTEA_HepaRG_GCLM: Life Technologies and Expression Analysis (LTEA) Assay for Glutamate-cysteine ligase regulatory (GCLM) using HepaRG (AID 2283500)
# Summary of the method: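 Human liver HepaRG cultures receive test chemicals for 48 hours at up to 100 uM in 0.5% DMSO. GCLM expression is measured by qRT-PCR and analysed for increases or decreases against vehicle.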
# [5] = read-out: Glutathione S-transferase M3 (GSTM3), GSTM3 (gene 2947); test: LTEA_HepaRG_GSTM3: Life Technologies and Expression Analysis (LTEA) Assay for Glutathione S-transferase M3 (GSTM3) using HepaRG (AID 2283501)
# Summary of the method: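 GSTM3 transcript levels came from Fluidigm TaqMan qRT-PCR normalized to three housekeeping genes, fitted in both directions against DMSO. HepaRG cultures received chemicals for 48 h in serum-free induction medium (0.5% DMSO), 8 half-log concentrations up to 100 uM, duplicate.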
# [6] = read-out: Heat shock 70 kDa protein 1 (HSPA1A), gene 3303; test: LTEA_HepaRG_HSPA1A: Life Technologies and Expression Analysis (LTEA) Assay for Heat shock 70 kDa protein 1 (HSPA1A) using HepaRG (AID 2283502)
# Summary of the method: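 HSPA1A induction in human HepaRG liver cells is measured after 48 h of chemical treatment (100 uM maximum, 0.5% DMSO vehicle). Expression comes from qRT-PCR normalized to endogenous controls.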
# [7] = read-out: Hypoxia-inducible factor 1-alpha (Homo sapiens) (UniProt Q16665); test: LTEA_HepaRG_HIF1A: Life Technologies and Expression Analysis (LTEA) Assay for Hypoxia-inducible factor 1 (HIF1A) Trancription factor using HepaRG (AID 2283503)
# Summary of the method: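 HepaRG, 48 h exposure, 8-pt half-log series from 100 uM, 0.5% DMSO vehicle, duplicates. Readout: HIF1A transcript by qRT-PCR (Fluidigm array), housekeeping-normalised. Bidirectional curve fit vs DMSO baseline.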
# [8] = read-out: 3-Hydroxy-3-Methylglutaryl-CoA Synthase 2 (HMGCS2), HMGCS2 (gene 3158); test: LTEA_HepaRG_HMGCS2: Life Technologies and Expression Analysis (LTEA) Assay for 3-Hydroxy-3-Methylglutaryl-CoA Synthase 2 (HMGCS2) using HepaRG (AID 2283504)
# Summary of the method: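 Readout is HMGCS2 transcript by qRT-PCR, housekeeping-normalised (ACTB/GAPDH/POLR2A) and fitted bidirectionally against 0.5% DMSO. Differentiated HepaRG cells received chemicals 48 h, duplicate wells, eight half-log concentrations topping at 100 uM.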
# HGF (gene 3082) = test: LTEA_HepaRG_HGF: Life Technologies and Expression Analysis (LTEA) Assay for Hepatocyte Growth Facto (HGF) using HepaRG (AID 2283505)
# Summary of the method: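 HGF transcript was quantified by TaqMan qRT-PCR against three housekeeping genes after 48 h treatment of HepaRG cells. Exposure ran in duplicate over eight half-log steps topping at 100 uM in 0.5% DMSO vehicle.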
# [9] = read-out: Insulin Like Growth Factor 1 (IGF1), IGF1 (gene 3479); test: LTEA_HepaRG_IGF1: Life Technologies and Expression Analysis (LTEA) Assay for Insulin Like Growth Factor 1 (IGF1) using HepaRG (AID 2283506)
# Summary of the method: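 Using human HepaRG liver cells, IGF1 transcript induction or suppression is measured 48 h after dosing across eight concentrations capped at 100 uM. Values derive from bidirectional concentration-response fitting with DMSO as baseline.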
# [10] = read-out: Intercellular Adhesion Molecule 1 (ICAM1), ICAM1 (gene 3383); test: LTEA_HepaRG_ICAM1: Life Technologies and Expression Analysis (LTEA) Assay for Intercellular Adhesion Molecule 1 (ICAM1) using HepaRG (AID 2283507)
# Summary of the method: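 ICAM1 transcript levels measured by qRT-PCR, normalized to three housekeeping genes (ACTB, GAPDH, POLR2A), after 48 h chemical exposure of HepaRG cells. Duplicate eight-point half-log series from 100 uM in 0.5% DMSO; gain or loss fitted against vehicle.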
# [11] = read-out: Insulin-like growth factor-binding protein 1 (IGFBP1), IGFBP1 (gene 3484); test: LTEA_HepaRG_IGFBP1: Life Technologies and Expression Analysis (LTEA) Assay for Insulin-like growth factor-binding protein 1 (IGFBP1) using HepaRG (AID 2283508)
# Summary of the method: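 Read-out is qRT-PCR transcript level normalized to three housekeeping genes, fitted in both directions against 0.5% DMSO. Differentiated HepaRG cells received eight half-log concentrations (top 100 uM) in duplicate for 48 h in serum-free induction medium.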
# [12] = read-out: Interleukin 6 (IL6), IL6 (gene 3569); test: LTEA_HepaRG_IL6: Life Technologies and Expression Analysis (LTEA) Assay for Interleukin 6 (IL6) using HepaRG (AID 2283509)
# Summary of the method: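 HepaRG, ~100,000 cells/well, 48 h pre-culture; serum-free induction medium; cmpd 8-pt half-log from 100 uM, 0.5% DMSO, duplicate, 48 h. Lysis in RLT, TaqMan qRT-PCR; gain or loss vs DMSO.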
# [13] = read-out: Interleukin 6 Receptor (IL6R), IL6R (gene 3570); test: LTEA_HepaRG_IL6R: Life Technologies and Expression Analysis (LTEA) Assay for Interleukin 6 Receptor (IL6R) using HepaRG (AID 2283510)
# Summary of the method: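 Concentration-response in human liver HepaRG cells: eight concentrations from 100 uM downward by half-logs, 48 h exposure, 0.5% DMSO vehicle. IL6R mRNA change measured by qRT-PCR and fitted in both directions relative to vehicle.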
# [14] = read-out: Potassium channel subfamily K member 1 (KCNK1), KCNK1 (gene 3775); test: LTEA_HepaRG_KCNK1: Life Technologies and Expression Analysis (LTEA) Assay for Potassium channel subfamily K member 1 (KCNK1) using HepaRG (AID 2283511)
# Summary of the method: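 Gain or loss of KCNK1 mRNA is the read-out, quantified by qRT-PCR against three housekeeping genes after 48 h chemical treatment of human HepaRG liver cells. Concentrations ran from 100 uM downward in half-log steps, vehicle 0.5% DMSO.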
# [15] = read-out: Keratin 19 (KRT19), KRT19 (gene 3880); test: LTEA_HepaRG_KRT19: Life Technologies and Expression Analysis (LTEA) Assay for Keratin 19 (KRT19) using HepaRG (AID 2283512)
# Summary of the method: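 KRT19 transcript measured by TaqMan qRT-PCR, referenced to three housekeeping genes, after HepaRG cells received test chemicals for 48 h. Eight half-log concentrations, top 100 uM, 0.5% DMSO vehicle; increases and decreases both fitted.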
# [16] = read-out: Lipase C (LIPC), LIPC (gene 3990); test: LTEA_HepaRG_LIPC: Life Technologies and Expression Analysis (LTEA) Assay for Lipase C (LIPC) using HepaRG (AID 2283514)
# Summary of the method: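 Read-out is LIPC transcript level by TaqMan qRT-PCR, normalized to three housekeeping genes, after 48 h chemical treatment of human HepaRG liver cells. Curves span eight concentrations topping at 100 uM; activity in either direction scored relative to 0.5% DMSO.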
# [17] = read-out: Lipoprotein lipase (LPL), LPL (gene 4023); test: LTEA_HepaRG_LPL: Life Technologies and Expression Analysis (LTEA) Assay for Lipoprotein lipase (LPL) using HepaRG (AID 2283515)
# Summary of the method: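 Read-out is LPL transcript level by qRT-PCR, normalized to three housekeeping genes and fitted bidirectionally against the DMSO control. Human HepaRG cells received chemicals for 48 h at up to 100 uM.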
# [18] = read-out: MicroRNA 122 (MIR122), gene 406906; test: LTEA_HepaRG_MIR122: Life Technologies and Expression Analysis (LTEA) Assay for MicroRNA 122 (MIR122) using HepaRG (AID 2283516); note: the transcript read is the microRNA miR-122
# Summary of the method: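 HepaRG, 48 h exposure, 8-pt half-log from 100 uM, 0.5% DMSO; TaqMan qRT-PCR; bidirectional fit vs DMSO.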
# [19] = read-out: Cytochrome P450 7A1 (Homo sapiens) (UniProt P22680); test: LTEA_HepaRG_CYP7A1: Life Technologies and Expression Analysis (LTEA) Assay for Cytochrome P450 7A1 (CYP7A1) using HepaRG (AID 2283496)
# Summary of the method: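 Gene expression endpoint in human HepaRG liver cells treated for 48 h with test chemicals (up to 100 uM, 0.5% DMSO). Values come from bidirectional concentration-response fitting versus DMSO.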
# Hypoxia-inducible factor 1-alpha (Homo sapiens), sequence (Q16665 whole entry, looked up): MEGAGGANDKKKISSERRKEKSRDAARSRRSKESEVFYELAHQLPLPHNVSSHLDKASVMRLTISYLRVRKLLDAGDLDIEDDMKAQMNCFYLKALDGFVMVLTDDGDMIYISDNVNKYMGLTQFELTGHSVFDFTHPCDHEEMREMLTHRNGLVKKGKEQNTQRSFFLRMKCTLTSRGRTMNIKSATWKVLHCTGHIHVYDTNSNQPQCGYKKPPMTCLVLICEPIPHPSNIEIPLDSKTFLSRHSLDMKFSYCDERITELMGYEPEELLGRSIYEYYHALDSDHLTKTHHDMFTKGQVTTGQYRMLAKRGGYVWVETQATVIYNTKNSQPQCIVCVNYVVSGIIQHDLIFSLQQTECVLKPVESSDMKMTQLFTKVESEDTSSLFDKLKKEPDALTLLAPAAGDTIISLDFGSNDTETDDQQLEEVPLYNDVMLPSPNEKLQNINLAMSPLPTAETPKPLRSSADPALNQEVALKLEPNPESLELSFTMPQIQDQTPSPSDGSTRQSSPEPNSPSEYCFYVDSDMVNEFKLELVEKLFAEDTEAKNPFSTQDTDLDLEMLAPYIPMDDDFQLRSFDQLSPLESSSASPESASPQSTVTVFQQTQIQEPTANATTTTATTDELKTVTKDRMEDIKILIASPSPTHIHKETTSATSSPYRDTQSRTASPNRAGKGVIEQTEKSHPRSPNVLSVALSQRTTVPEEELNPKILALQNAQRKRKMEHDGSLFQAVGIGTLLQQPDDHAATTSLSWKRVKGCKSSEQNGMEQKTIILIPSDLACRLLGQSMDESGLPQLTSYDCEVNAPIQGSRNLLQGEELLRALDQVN
smiles,measurement,setting,value
CCCCc1oc2ccccc2c1C(=O)c1cc(I)c(OCCN(CC)CC)c(I)c1,AC50,[1],59 µM (active)
same,AC50,[2],67.4 µM (active)
same,AC50,[3],55.1 µM (active)
same,AC50,[4],61.8 µM (active)
same,AC50,[5],37.8 µM (active)
same,AC50,[6],60 µM (active)
same,AC50,[7],64.5 µM (active)
same,AC50,[8],61.6 µM (active)
same,outcome,HGF (gene 3082),inactive
same,AC50,[9],46.2 µM (active)
same,AC50,[10],59.5 µM (active)
same,AC50,[11],54 µM (active)
same,AC50,[12],61.9 µM (active)
same,outcome,[13],inactive
same,AC50,[14],55.5 µM (active)
same,AC50,[15],37.8 µM (active)
same,AC50,[16],55.7 µM (active)
same,AC50,[17],47.6 µM (active)
same,AC50,[18],70.4 µM (active)
CN(Cc1cnc2nc(N)nc(N)c2n1)c1ccc(C(=O)N[C@@H](CCC(=O)O)C(=O)O)cc1,AC50,[19],0.233 µM (active)
same,AC50,[1],0.264 µM (active)
same,outcome,[2],inactive
same,outcome,[3],inactive
same,outcome,[4],inactive
same,outcome,[5],inactive
same,outcome,[8],inactive
same,outcome,HGF (gene 3082),inactive
same,outcome,[9],inactive
same,outcome,[10],inactive
same,outcome,[11],inactive
same,outcome,[12],inactive
same,outcome,[13],inactive
same,outcome,[14],inactive
same,outcome,[15],inactive
same,outcome,[16],inactive
same,outcome,[17],inactive
same,outcome,[18],inactive
O=C(c1ccccc1)c1ccccc1,outcome,[1],inactive
same,outcome,[2],inactive
same,outcome,[3],inactive
same,outcome,[4],inactive
same,outcome,[5],inactive
same,outcome,[6],inactive
same,outcome,[7],inactive
same,outcome,[8],inactive
same,outcome,HGF (gene 3082),inactive
same,outcome,[9],inactive
same,outcome,[10],inactive
same,outcome,[11],inactive
same,outcome,[12],inactive
same,outcome,[13],inactive
same,outcome,[14],inactive
same,outcome,[15],inactive
same,outcome,[16],inactive
same,outcome,[17],inactive
same,outcome,[18],inactive
CCCCC(CC)C(=O)O (stereo unspecified),outcome,[19],inactive
same,outcome,[1],inactive
same,outcome,[2],inactive
same,outcome,[3],inactive
same,outcome,[4],inactive
same,outcome,[5],inactive
same,outcome,[6],inactive
same,outcome,[7],inactive
same,outcome,[8],inactive
same,outcome,HGF (gene 3082),inactive
same,outcome,[9],inactive
same,outcome,[10],inactive
same,outcome,[11],inactive
same,outcome,[12],inactive
same,outcome,[13],inactive
same,outcome,[14],inactive
same,outcome,[15],inactive
same,outcome,[16],inactive
same,outcome,[17],inactive
same,outcome,[18],inactive
